TSHR ag: agonists of human thyroid stimulating hormone receptor; Potency, µM (doses to about 57.1 µM), hits mostly activators; HEK293-CNG-TSHR cells (CNG channel as cAMP sensor), membrane potential dye, cAMP; P16473; 0.48% of 73,000 active; active = well fitted activation curve with a large enough effect in the main read-out, with a control signal flat, not every such curve was filed as active; inconclusive = small, poorly fitted or top-dose-only effect, or a change in a side signal; inactive = no such curve, though single readings can be large or run the other way; reference of the percent scale not stated here;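 note: the control signal comes from parental cells without the receptor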
Target sequence (P16473 whole entry, looked up): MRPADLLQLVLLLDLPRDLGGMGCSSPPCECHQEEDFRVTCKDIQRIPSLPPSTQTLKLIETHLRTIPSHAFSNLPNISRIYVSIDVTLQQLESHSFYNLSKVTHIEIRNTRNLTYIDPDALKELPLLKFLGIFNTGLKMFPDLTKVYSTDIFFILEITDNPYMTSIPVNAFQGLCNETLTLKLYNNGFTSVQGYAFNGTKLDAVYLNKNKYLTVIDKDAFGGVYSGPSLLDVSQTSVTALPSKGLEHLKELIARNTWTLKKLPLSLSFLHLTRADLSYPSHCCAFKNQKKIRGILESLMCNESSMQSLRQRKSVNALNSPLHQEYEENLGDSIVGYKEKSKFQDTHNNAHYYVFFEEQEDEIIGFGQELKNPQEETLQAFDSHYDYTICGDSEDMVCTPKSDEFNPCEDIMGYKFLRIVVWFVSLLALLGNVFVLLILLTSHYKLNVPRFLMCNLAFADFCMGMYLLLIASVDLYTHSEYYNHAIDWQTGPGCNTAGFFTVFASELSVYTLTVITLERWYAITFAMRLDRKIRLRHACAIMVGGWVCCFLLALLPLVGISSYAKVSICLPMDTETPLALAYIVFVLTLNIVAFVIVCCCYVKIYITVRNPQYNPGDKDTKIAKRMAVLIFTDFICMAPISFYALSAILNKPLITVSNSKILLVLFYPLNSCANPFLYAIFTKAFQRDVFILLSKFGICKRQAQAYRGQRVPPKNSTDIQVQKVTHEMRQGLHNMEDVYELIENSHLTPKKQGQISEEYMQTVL
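HEK 293 cells stably expressing TSHR and a modified CNG channel, with CNG-only parental cells as counterscreen, were preloaded 60 min at room temperature with membrane potential dye containing 100 uM RO 20-1724. Compound exposure was 30 min, and depolarization was read as fluorescence at 590 nm.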
p53ts 39C tox: kills p53ts cells at the nonpermissive temperature; H1299-p53A138V viability at 39C, ATP luminescence, 24 h; Potency, µM (series often up to 46.1 µM), hits mostly cytotoxic; 1.5% of 130,000 active; AID 902; note: nearly all actives have a fitted effect of over 55% in size
Imprint erasure: inducers of genomic imprint erasure in mouse ES cells | AID 1948 | mouse ES Peg3-LacZ reporter, beta-gal luminescence, 40 h | Potency, µM (doses to about 60.7 µM), actives largely listed as activators | 0.02% of 110,000 active
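Gelatin-coated wells received 300 freshly trypsinized female ES cells with a Peg3LacZ-Neo reporter on the maternal allele, then incubated 40 hours at 37C. BetaGlo was added for 5 minutes at room temperature before a single luminescence read.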
IkB signaling: suppresses IkB signaling in ABC-DLBCL reporter cells. ABC-DLBCL IkBa-CBG/CBR dual luciferase ratio, 4 h; response scale: scaled: untreated 0%, proteasome inhibitor 100%. Potency, µM (top dose mostly 57.1 µM). 0.04% of 110,000 active; active = well fitted curve in the direction sought with a large enough effect in the signal ratio, not every such curve was filed as active; inconclusive = small, poorly fitted or top-dose-only effect, or a change in a side signal; the % refers to the signal ratio;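 note: the direction sought is a rising ratio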
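Luminescence ratio of IκBα-fused green versus native red beetle luciferase in OCI-Ly3 cells, 4 h post-doxycycline with compound; red signal alone, scaled from basal (0%) to zero light (-100%), flagged nonspecific or cytotoxic effects.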
HEK293 cAMP cs: counter-screen for TSHR agonists: cAMP increase in parental HEK293. Potency, µM (series often up to 57.1 µM), most hits filed as activators. AID 938. 2.5% of 73,000 active. parental HEK293 CNG cAMP sensor, membrane potential fluorescence; note: nearly all actives have a fitted effect of over 55% in size
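Parental HEK 293 cells stably expressing a cAMP-gated CNG channel were loaded with membrane potential dye containing 100 uM RO 20-1724 for 60 min. Compound added for 30 min; depolarization read as fluorescence intensity at 590 nm.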
p53ts 32C kill: cytotoxicity in p53ts cells at permissive temperature; Potency, µM (doses to about 46.1 µM), usual class: cytotoxic; AID 924; H1299-p53A138V at 32C, ATP luminescence viability, 24 h; 0.93% of 130,000 active; note: nearly all actives have a fitted effect of over 55% in size
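ATP-content luminescence (ATPlite) read-out after 24 h compound exposure at 32C in H1299-p53A138V cells (600/well). Tested up to 46 uM. Normalized to DMSO (0%) and 100 uM tamoxifen (100% killing); Hill-fit AC50.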
Numbers stand for hits; 0 = inactive; ? = inconclusive; - = no result shown; [ ] = remark or other dose. Shown are actives, neighbours in structure and some others; about 3.1% of the full set was active somewhere. Unless noted, calls come from the whole dose curve; as a rule, active = well fitted curve in the direction sought with a large enough effect; inconclusive = small, poorly fitted or top-dose-only effect, or another doubt; inactive = no such curve, though single readings can be large; an effect the other way counts as inactive or inconclusive.

SMILES	TSHR ag	p53ts 39C tox	Imprint erasure	IkB signaling	HEK293 cAMP cs	p53ts 32C kill
COC(=O)N1CCC[C@@]2(CCN(C(c3ccccc3)c3ccccc3)C2)C1	?	0	-	0[11.4 µM]	7.9µM	0
COC(=O)C1C(=O)CC(C)(O)C(C(=O)OC)C1/C=C/c1ccccc1 (stereo not drawn)	0	0	-	-	0	0
CCOC(=O)c1sc(NC(=O)c2ccc(C)o2)nc1C	?	7.9µM	0	?	?	7.9µM
COC(=O)[C@@]1(Cc2ccc(F)cc2)[C@H]2c3cc(C(=O)N(C)C)n(Cc4ccc(OC)c(OC)c4)c3C[C@H]2CN1C(=O)c1ccccc1	?	0	0	-	16µM	0
O=C(Nc1ncc2c(n1)CC(c1ccccc1)CC2=O)c1ccco1 (stereo not drawn)	0	0	0	0	0	0
CCS(=O)(=O)c1ncc(Cl)c(C(=O)Nc2c(C(=O)Nc3cccc(C)c3)oc3ccccc23)n1	-	20µM	0[10.9 µM]	?	-	?
O=C(/C=C/N1CCOCC1)c1cc2ccccc2o1	0	?	0	0	0	12.6µM
FC(F)(F)c1cc(-c2ccco2)nc(-n2cnc3ccccc32)n1	?	0	0	0	?	0
O=C(O)/C=C\C(=O)Nc1ccccn1	0[11.4 µM]	0[9.22 µM]	0[10.9 µM]	0[11.4 µM]	0[11.4 µM]	0[9.22 µM]
Cc1ccc(-c2nc(SCC(=O)NCc3ccco3)c3c(=O)n(C)c(=O)n(C)c3n2)cc1	-	0	0[10.9 µM]	0	-	0
O=C(c1ccco1)N1CCC[C@@]2(CCN(C(c3ccccc3)c3ccccc3)C2)C1	?	0	-	0[11.4 µM]	16µM	0
CCOc1ccc(OCc2cccc(C(=O)O)c2)cc1	0	2µM	0	?	0	2.5µM
CCc1ccc(C2=C(C)C(N3CCC(C(=O)Nc4ccc(F)cc4)CC3)=NS2(=O)=O)cc1	-	10µM	0[10.9 µM]	?	-	?
Cc1ccc(NC(=O)Cn2ncn3c(cc4ccccc43)c2=O)cc1F	-	0	0[10.9 µM]	0	-	0
CCN(CC)CCNC(=O)Nc1ccc2c(c1)N(Cc1ccccc1)C(=O)c1ccccc1S2	-	20µM	0[10.9 µM]	0	-	0
COC(=O)Cn1cnc2c(nnn2-c2ccc(C)cc2)c1=O	0	0	0	0	0[2.29 µM]	0
Cc1ccc(-c2nc3cc(C(C)C)ccc3o2)cc1NC(=O)c1cc2ccccc2o1	-	0	0[10.9 µM]	0	-	0
Cn1nc(-c2ccc(N3CCOCC3)c(NC(=O)COc3ccccc3)c2)c2ccccc2c1=O	10µM	0	0	0	0	0
N#Cc1nc(Cc2ccccc2)oc1N1CCC(Cc2ccccc2)CC1	?	0	0	0	?	0
CCOc1ccc(-n2c(SCc3nc(-c4ccc(OC)cc4)no3)nnc2-c2ccncc2)cc1	-	0	0[10.9 µM]	0	-	0
Clc1ccc(C2=Nn3c(nnc3-c3n[nH]c4c3CCC4)SC2)cc1	?	0	0	0	25µM	0
O=C(Oc1ccccc1)N1CCC[C@@]2(CCN(c3ccccn3)C2)C1	?	0	-	0[11.4 µM]	?	0
FC(F)(F)c1cc(CO[C@@H]2CCCN[C@H]2c2ccccc2)cc(C(F)(F)F)c1	-	20µM	-	0	0	?
Cc1cccc(OCCCCn2c(C3CC(=O)N(c4ccc(C)cc4C)C3)nc3ccccc32)c1 (stereo not drawn)	-	25µM	0[10.9 µM]	0	-	?
O=c1cnnc(SCCc2ccccc2)[nH]1	?	0	0	0	32µM	0
SMILES	TSHR ag	p53ts 39C tox	Imprint erasure	IkB signaling	HEK293 cAMP cs	p53ts 32C kill
CCS(=O)(=O)c1ncc(Cl)c(C(=O)Nc2ccccc2)n1	-	4µM	0[10.9 µM]	?	-	?
COc1ccccc1CCn1c(=O)c(-c2cccc(F)c2)nc2cncnc21	?	0	?	0[11.4 µM]	?	0
COc1ccc(C(=O)Nc2ccc(C)cn2)c(OC)c1	0	0.63µM	0	?	0	0.5µM
COc1ccc(OCC(=O)Nc2cc(-c3nc4ccccc4s3)ccc2C)cc1	-	16µM	0[10.9 µM]	0	-	0
CC1CCCCN1C(=O)Cn1c(=O)n(C2CCCCC2)c(=O)c2ccccc21 (stereo not drawn)	15.8µM	0	0	0	0	0
Cc1ccc(S(=O)(=O)N[C@H]2COC(=O)[C@@H](C)COC(=O)[C@H](C)NC(=O)C/C=C\[C@H]2C)cc1	0[11.4 µM]	0[9.22 µM]	-	-	0[11.4 µM]	0[9.22 µM]
Cc1ccc(Cl)cc1N1CCN(C(=O)c2cnn(-c3ccc(Cl)cc3)c2C2CCNCC2)CC1	-	0	0[10.9 µM]	?	-	0
Cc1ccc(CNC(=O)CCc2c(C)nn(-c3ccc(N4CCCCC4)nn3)c2C)cc1	-	0	0[10.9 µM]	?	-	0
COC(=O)c1ccccc1NC(=O)Nc1cccc(OCc2cc(=O)n3cccc(C)c3n2)c1	-	0	0[10.9 µM]	0	-	0
CC(=O)[C@]1(O)CC[C@@H]2[C@H]3C[C@@H](C)C4=CC(=O)CC[C@@]4(C)[C@H]3[C@@H](O)C[C@]21C	?	0[9.22 µM]	-	?	?	0[9.22 µM]
CC(C)CC(=O)N1c2nc(C(C)C)nn2C2(CCCCC2)[C@@H]2CCCC[C@@H]21	-	0	0[10.9 µM]	0	-	0
CCOC(=O)c1ccccc1NC(=O)CSc1nc2ccccc2o1	?	0	0	0	25µM	0
CCC(=O)C1=C(c2ccc(F)cc2)N(C(=O)CC)n2c(nnc2-c2ccc(OC)cc2)S1	-	0	0[10.9 µM]	?	-	0
C=CCN1CCc2c(cc(O)c(O)c2Br)[C@H](c2ccccc2)C1	?	0	-	0	?	0
Cn1c(=O)c(-c2cccs2)nc2cnc(Oc3ccccc3)nc21	-	0	-	0[11.4 µM]	0	0
CC1=C(c2ccc(C)c(C)c2)S(=O)(=O)N=C1N1CCC(C(=O)Nc2ccc(Cl)cc2)CC1	-	0	0[10.9 µM]	?	-	0
CC(C)=CC1C(C(=O)Nc2ccc(Br)cn2)C1(C)C (stereo not drawn)	?	0	0	0	25µM	0
CCc1nc(N(CC)CC)c2oc3ccccc3c2n1	?	0	0	0	16µM	0
O=C(NC1=NCCS1)Nc1ccccc1	0	15.8µM	0	0	0	10µM
COC(=O)c1cc2oc(C)cc2n1Cc1cccc(Cl)c1	-	0	0[10.9 µM]	0	-	0
COc1cc(OC)cc(-c2nnc(Nc3nc4c(F)cccc4s3)o2)c1	0	0	0	0	0	0
Cc1ccc(-c2nnc3n2N=C(c2ccc(Br)cc2)CS3)cc1	0	0	0	0	0	0
COC(=O)[C@@]1(Cc2ccc(OC)cc2)[C@H]2c3cc(C(=O)N(C)C)n(Cc4ccccc4)c3C[C@H]2CN1C(=O)c1ccccc1	?	0	0	-	13µM	0
COC(=O)C1=C(C)NC(C)=C(C(=O)OC)C1c1cc2ccc(C)cc2[nH]c1=O	16µM	0	-	0	0	0
COc1ccc(CCNC(=O)c2c(C)oc3ncn(CC(C)C)c(=O)c23)c(OC)c1	-	0	0[10.9 µM]	0	-	0
CN(C(=O)c1cccc(Nc2ccc(-c3ccc4c(c3)OCCO4)nn2)c1)C1CCCCC1	-	11µM	-	-	-	13µM
COc1ccccc1N1CCN(S(=O)(=O)CCNC(=O)Cc2ccc(Cl)cc2)CC1	-	0	0[10.9 µM]	?	-	0
Cc1ccc(NS(=O)(=O)c2ccc3[nH]c4c(c3c2)CCCCCC4)cc1	-	?	0[10.9 µM]	0	-	0

Assay outcomes (PubChem BioAssay)
